Assay results as given in PubChem BioAssay AID1159580 (chemical genetic matrix, 2015).
In all, about 5,500 compounds went through this assay and about 2,000 (36%) were called active. Roughly 18% stayed inconclusive and do not appear here. No stated cut-off is given here; in the data, active means normalized growth mostly below about 0.91 (no sharp cut-off); inconclusive means no clear call, values can overlap the other calls; inactive means mostly above about 0.92. The list shows a part of the results.

Experiment: chemical genetic growth profiling, strain panel (AID 1159580);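 further: tested at 20 µM; growth read once vehicle control cultures reached saturation at 30 °C; 1 = growth at the plate median or of vehicle wells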
Settings: growth OD
[1] = S. cerevisiae deletion strains, locus YCL061C, strain MRC1, stronger effect = lower value
[2] = S. cerevisiae deletion strains, locus YDR150W, strain NUM1, stronger effect = lower value
[3] = S. cerevisiae deletion strains, locus YHR030C, strain SLT2, stronger effect = lower value
[4] = S. cerevisiae deletion strains, locus YJR075W, strain HOC1, stronger effect = lower value
[5] = S. cerevisiae deletion strains, locus YNL153C, strain GIM3, stronger effect = lower value
[6] = S. cerevisiae deletion strains, locus YPL055C, strain LGE1, stronger effect = lower value
[7] = S. cerevisiae deletion strains, locus YPL241C, strain CIN2, stronger effect = lower value

Measured: normalized growth

NCCS(=O)(=O)O
inactive: S. cerevisiae deletion strains, locus YAL021C, strain ccr4, stronger effect = lower value 0.965 | S. cerevisiae deletion strains, locus YAL026C, strain drs2, stronger effect = lower value 0.978 | S. cerevisiae deletion strains, locus YAL030W, strain snc1, stronger effect = lower value 0.981 | S. cerevisiae deletion strains, locus YAL040C, strain CLN3, stronger effect = lower value 1 | S. cerevisiae deletion strains, locus YBL061C, strain skt5, stronger effect = lower value 0.984 | S. cerevisiae deletion strains, locus YBR009C, strain hhf1, stronger effect = lower value 0.981 | S. cerevisiae deletion strains, locus YBR023C, strain chs3, stronger effect = lower value 0.982 | S. cerevisiae deletion strains, locus YBR171W, strain sec66, stronger effect = lower value 0.97 | S. cerevisiae deletion strains, locus YBR231C, strain swc5, stronger effect = lower value 0.983 | S. cerevisiae deletion strains, locus YBR279W, strain paf1, stronger effect = lower value 0.985 | S. cerevisiae deletion strains, locus YCL011C, strain gbp2, stronger effect = lower value 0.965 | S. cerevisiae deletion strains, locus YCL016C, strain dcc1, stronger effect = lower value 0.984 | S. cerevisiae deletion strains, locus YCL061C, strain MRC1 (second series), stronger effect = lower value 1 | [1] 0.98 | S. cerevisiae deletion strains, locus YCL069W, strain vba3, stronger effect = lower value 0.976 | S. cerevisiae deletion strains, locus YCR088W, strain abp1, stronger effect = lower value 0.978 | S. cerevisiae deletion strains, locus YDL005C, strain med2, stronger effect = lower value 0.984 | S. cerevisiae deletion strains, locus YDL040C, strain nat1, stronger effect = lower value 0.986 | S. cerevisiae deletion strains, locus YDR001C, strain nth1, stronger effect = lower value 0.983 | S. cerevisiae deletion strains, locus YDR069C, strain doa4, stronger effect = lower value 0.98 | S. cerevisiae deletion strains, locus YDR137W, strain rgp1, stronger effect = lower value 0.971 | [2] 1.01 | S. cerevisiae deletion strains, locus YDR159W, strain sac3, stronger effect = lower value 0.952 | S. cerevisiae deletion strains, locus YDR195W, strain ref2 0.924 | S. cerevisiae deletion strains, locus YDR297W, strain sur2, stronger effect = lower value 0.979 | S. cerevisiae deletion strains, locus YDR334W, strain swr1, stronger effect = lower value 0.948 | S. cerevisiae deletion strains, locus YDR335W, strain msn5, stronger effect = lower value 0.969 | S. cerevisiae deletion strains, locus YDR363W, strain ESC2, stronger effect = lower value 1 | S. cerevisiae deletion strains, locus YDR392W, strain spt3, stronger effect = lower value 0.977 | S. cerevisiae deletion strains, locus YEL003W, strain gim4, stronger effect = lower value 0.975 | S. cerevisiae deletion strains, locus YEL037C, strain rad23, stronger effect = lower value 0.975 | S. cerevisiae deletion strains, locus YEL061C, strain CIN8 (second series), stronger effect = lower value 0.97 | S. cerevisiae deletion strains, locus YER002W, strain NOP16, stronger effect = lower value 0.984 | S. cerevisiae deletion strains, locus YER015W, strain faa2, stronger effect = lower value 0.971 | S. cerevisiae deletion strains, locus YER016W, strain bim1, stronger effect = lower value 0.975 | S. cerevisiae deletion strains, locus YER111C, strain swi4, stronger effect = lower value 0.967 | S. cerevisiae deletion strains, locus YER155C, strain BEM2 (second series), stronger effect = lower value 0.978 | S. cerevisiae deletion strains, locus YFR010W, strain ubp6, stronger effect = lower value 0.959 | S. cerevisiae deletion strains, locus YGL167C, strain pmr1, stronger effect = lower value 0.977 | S. cerevisiae deletion strains, locus YGL173C, strain kem1, stronger effect = lower value 0.971 | S. cerevisiae deletion strains, locus YGL227W, strain vid30, stronger effect = lower value 0.984 | S. cerevisiae deletion strains, locus YGL240W, strain doc1, stronger effect = lower value 0.961 | S. cerevisiae deletion strains, locus YGL253W, strain hxk2, stronger effect = lower value 0.986 | S. cerevisiae deletion strains, locus YHR013C, strain ard1, stronger effect = lower value 0.968 | S. cerevisiae deletion strains, locus YHR027C, strain rpn1, stronger effect = lower value 0.967 | [3] 0.943 | S. cerevisiae deletion strains, locus YHR079C, strain IRE1, stronger effect = lower value 0.966 | S. cerevisiae deletion strains, locus YHR142W, strain chs7, stronger effect = lower value 0.964 | S. cerevisiae deletion strains, locus YJL092W, strain hpr5, stronger effect = lower value 0.963 | S. cerevisiae deletion strains, locus YJL095W, strain BCK1 (second series), stronger effect = lower value 0.972 | S. cerevisiae deletion strains, locus YJL095W, strain BCK1, stronger effect = lower value 0.998 | S. cerevisiae deletion strains, locus YJL115W, strain asf1, stronger effect = lower value 0.958 | S. cerevisiae deletion strains, locus YJL129C, strain trk1, stronger effect = lower value 0.961 | S. cerevisiae deletion strains, locus YJL154C, strain vps35, stronger effect = lower value 0.974 | S. cerevisiae deletion strains, locus YJL164C, strain tpk1, stronger effect = lower value 0.986 | S. cerevisiae deletion strains, locus YJL166W, strain qcr8, stronger effect = lower value 0.986 | S. cerevisiae deletion strains, locus YJL187C, strain SWE1, stronger effect = lower value 0.982 | S. cerevisiae deletion strains, locus YJR066W, strain TOR1, stronger effect = lower value 0.92 | [4] 0.999 | S. cerevisiae deletion strains, locus YKL160W, strain elf1, stronger effect = lower value 0.983 | S. cerevisiae deletion strains, locus YKR026C, strain gcn3, stronger effect = lower value 0.967 | S. cerevisiae deletion strains, locus YKR091W, strain srl3, stronger effect = lower value 0.979 | S. cerevisiae deletion strains, locus YLL001W, strain dnm1, stronger effect = lower value 0.97 | S. cerevisiae deletion strains, locus YLL026W, stronger effect = lower value 0.982 | S. cerevisiae deletion strains, locus YLL041C, strain sdh2, stronger effect = lower value 0.971 | S. cerevisiae deletion strains, locus YLR027C, strain aat2, stronger effect = lower value 0.981 | S. cerevisiae deletion strains, locus YLR113W, strain HOG1, stronger effect = lower value 1.02 | S. cerevisiae deletion strains, locus YLR221C, strain rsa3, stronger effect = lower value 0.982 | S. cerevisiae deletion strains, locus YLR258W, strain gsy2, stronger effect = lower value 0.987 | S. cerevisiae deletion strains, locus YLR262C, strain YPT6 (second series), stronger effect = lower value 0.99 | S. cerevisiae deletion strains, locus YLR320W, strain mms22, stronger effect = lower value 0.972 | S. cerevisiae deletion strains, locus YLR342W, strain FKS1, stronger effect = lower value 0.985 | S. cerevisiae deletion strains, locus YLR357W, strain rsc2, stronger effect = lower value 0.972 | S. cerevisiae deletion strains, locus YLR370C, strain arc18, stronger effect = lower value 0.981 | S. cerevisiae deletion strains, locus YLR384C, strain iki3, stronger effect = lower value 0.977 | S. cerevisiae deletion strains, locus YML120C, strain ndi1, stronger effect = lower value 0.963 | S. cerevisiae deletion strains, locus YMR058W, strain fet3, stronger effect = lower value 0.97 | S. cerevisiae deletion strains, locus YMR125W, strain sto1, stronger effect = lower value 0.954 | S. cerevisiae deletion strains, locus YMR129W, stronger effect = lower value 0.978 | S. cerevisiae deletion strains, locus YMR205C, strain PFK2, stronger effect = lower value 1 | S. cerevisiae deletion strains, locus YMR231W, strain pep5, stronger effect = lower value 0.985 | S. cerevisiae deletion strains, locus YMR307W, strain GAS1, stronger effect = lower value 1 | S. cerevisiae deletion strains, locus YNL071W, strain lat1, stronger effect = lower value 0.981 | S. cerevisiae deletion strains, locus YNL128W, strain TEP1, stronger effect = lower value 1 | [5] 1.04 | S. cerevisiae deletion strains, locus YNL175C, strain NOP13, stronger effect = lower value 1.01 | S. cerevisiae deletion strains, locus YNL183C, strain NPR1, stronger effect = lower value 0.939 | S. cerevisiae deletion strains, locus YNL197C, strain WHI3, stronger effect = lower value 0.993 | S. cerevisiae deletion strains, locus YNL209W, strain ssb2, stronger effect = lower value 0.973 | S. cerevisiae deletion strains, locus YNL224C, strain SQS1, stronger effect = lower value 1 | S. cerevisiae deletion strains, locus YNL248C, strain rpa49, stronger effect = lower value 0.944 | S. cerevisiae deletion strains, locus YNL322C, strain KRE1 (second series), stronger effect = lower value 0.971 | S. cerevisiae deletion strains, locus YNR049C, strain mso1, stronger effect = lower value 0.975 | S. cerevisiae deletion strains, locus YOR001W, strain rrp6, stronger effect = lower value 0.957 | S. cerevisiae deletion strains, locus YOR070C, strain gyp1, stronger effect = lower value 0.992 | S. cerevisiae deletion strains, locus YOR080W, strain dia2, stronger effect = lower value 0.978 | S. cerevisiae deletion strains, locus YOR083W, strain WHI5 (second series), stronger effect = lower value 1.03 | S. cerevisiae deletion strains, locus YOR083W, strain WHI5, stronger effect = lower value 0.976 | S. cerevisiae deletion strains, locus YOR106W, strain vam3, stronger effect = lower value 0.97 | S. cerevisiae deletion strains, locus YOR231W, strain MKK1, stronger effect = lower value 0.954 | S. cerevisiae deletion strains, locus YOR265W, strain rbl2, stronger effect = lower value 0.976 | S. cerevisiae deletion strains, locus YOR270C, strain vph1, stronger effect = lower value 0.949 | S. cerevisiae deletion strains, locus YOR290C, strain snf2, stronger effect = lower value 0.999 | S. cerevisiae deletion strains, locus YPL051W, strain arl3, stronger effect = lower value 0.99 | [6] 1 | S. cerevisiae deletion strains, locus YPL078C, strain atp4, stronger effect = lower value 0.966 | S. cerevisiae deletion strains, locus YPL106C, strain sse1, stronger effect = lower value 0.947 | S. cerevisiae deletion strains, locus YPL240C, strain hsp82, stronger effect = lower value 0.994 | [7] 1 | S. cerevisiae deletion strains, locus YPL256C, strain CLN2, stronger effect = lower value 0.957

Cc1ccc(-c2csc(CC#N)n2)cc1C
active: S. cerevisiae deletion strains, locus YLR039C, strain RIC1, stronger effect = lower value 0.774 | S. cerevisiae deletion strains, locus YLR262C, strain YPT6, stronger effect = lower value 0.78
inactive: S. cerevisiae deletion strains, locus YAL013W, strain DEP1, stronger effect = lower value 0.987 | S. cerevisiae deletion strains, locus YBR229C, strain ROT2, stronger effect = lower value 0.961 | [1] 0.912 | S. cerevisiae deletion strains, locus YDL101C, strain DUN1, stronger effect = lower value 0.963 | S. cerevisiae deletion strains, locus YDL134C, strain PPH21, stronger effect = lower value 0.977 | [2] 0.989 | S. cerevisiae deletion strains, locus YEL061C, strain CIN8, stronger effect = lower value 0.951 | S. cerevisiae deletion strains, locus YGR078C, strain PAC10, stronger effect = lower value 0.951 | [3] 0.716 | S. cerevisiae deletion strains, locus YHR087W, strain rtc3, stronger effect = lower value 0.97 | S. cerevisiae deletion strains, locus YJR043C, strain POL32, stronger effect = lower value 0.97 | [4] 0.914 | S. cerevisiae deletion strains, locus YLR058C, strain SHM2 (second series), stronger effect = lower value 0.961 | S. cerevisiae deletion strains, locus YLR085C, strain ARP6, stronger effect = lower value 0.823 | S. cerevisiae deletion strains, locus YML094W, strain GIM5, stronger effect = lower value 0.944 | S. cerevisiae deletion strains, locus YMR219W, strain ESC1, stronger effect = lower value 0.961 | S. cerevisiae deletion strains, locus YMR263W, strain SAP30, stronger effect = lower value 0.974 | [5] 0.929 | S. cerevisiae deletion strains, locus YNL298W, strain CLA4 (second series), stronger effect = lower value 0.882 | S. cerevisiae deletion strains, locus YNL322C, strain KRE1, stronger effect = lower value 0.962 | S. cerevisiae deletion strains, locus YNR030W, strain Alg12, stronger effect = lower value 0.962 | S. cerevisiae deletion strains, locus YOL006C, strain TOP1, stronger effect = lower value 0.758 | [6] 0.946 | [7] 0.859 | S. cerevisiae deletion strains, locus YPR135W, strain CTF4, stronger effect = lower value 0.801 | S. cerevisiae strains, strain wild type, stronger effect = lower value 0.969
